# Results published in paper PMC4336329 (PLoS ONE, 2015).
# Hit rate of the full screen: of about 310,000 compounds, about 14,000 (4.5%) showed an effect of 50% or more. Effects have a minus sign here. Shown is part of a subset that was picked to be rich in strong results.
# Target: human ether-à-go-go-related gene (hERG) potassium channel (human, UniProt Q12809)
# Assay: primary screen, population patch clamp on CHO cells stably expressing hERG; higher = less effect of the substance
# 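Also: peak tail current of the secondary pulse compared with the same well before compound.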
# Chain of human ether-à-go-go-related gene (hERG) potassium channel (Q12809 whole entry, looked up): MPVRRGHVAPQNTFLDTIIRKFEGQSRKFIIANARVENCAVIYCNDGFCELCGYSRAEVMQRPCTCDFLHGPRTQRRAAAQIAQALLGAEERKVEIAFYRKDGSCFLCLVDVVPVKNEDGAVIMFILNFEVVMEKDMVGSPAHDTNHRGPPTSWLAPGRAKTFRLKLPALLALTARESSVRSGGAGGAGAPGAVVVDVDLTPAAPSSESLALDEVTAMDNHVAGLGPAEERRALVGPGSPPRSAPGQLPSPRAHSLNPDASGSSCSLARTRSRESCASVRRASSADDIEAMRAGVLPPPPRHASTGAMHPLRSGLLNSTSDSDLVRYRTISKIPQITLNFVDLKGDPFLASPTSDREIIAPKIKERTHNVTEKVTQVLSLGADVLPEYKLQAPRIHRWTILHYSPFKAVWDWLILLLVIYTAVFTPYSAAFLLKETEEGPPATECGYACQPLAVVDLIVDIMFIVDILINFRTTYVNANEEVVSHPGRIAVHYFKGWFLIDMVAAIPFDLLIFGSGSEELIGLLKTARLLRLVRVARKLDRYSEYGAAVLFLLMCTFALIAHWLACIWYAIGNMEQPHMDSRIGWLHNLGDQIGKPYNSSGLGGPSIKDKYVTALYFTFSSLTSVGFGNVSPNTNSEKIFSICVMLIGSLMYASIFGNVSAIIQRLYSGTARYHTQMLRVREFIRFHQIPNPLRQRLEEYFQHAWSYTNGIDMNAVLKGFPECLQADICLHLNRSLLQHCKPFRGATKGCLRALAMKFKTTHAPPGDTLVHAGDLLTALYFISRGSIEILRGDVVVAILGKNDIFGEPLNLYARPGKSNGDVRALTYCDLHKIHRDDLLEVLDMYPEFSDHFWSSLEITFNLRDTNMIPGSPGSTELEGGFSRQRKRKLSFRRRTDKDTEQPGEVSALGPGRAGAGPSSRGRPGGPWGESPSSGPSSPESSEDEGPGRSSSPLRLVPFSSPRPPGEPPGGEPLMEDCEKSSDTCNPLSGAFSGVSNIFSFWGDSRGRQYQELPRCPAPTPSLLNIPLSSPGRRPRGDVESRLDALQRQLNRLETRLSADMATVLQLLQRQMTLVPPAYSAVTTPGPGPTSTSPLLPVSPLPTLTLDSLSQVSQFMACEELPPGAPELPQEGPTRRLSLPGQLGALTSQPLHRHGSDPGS
row,SMILES,"hERG current change (%, negative = inhibition) at 10uM [%]"
1,Cc1ccc(N2CCN(c3ccc(C)cc3)C2c2cccnc2)cc1,17.6
2,O=S(=O)(CCSc1ccc(C(F)(F)F)cn1)c1ccc(Cl)cc1,13
3,Cc1ccccc1Cn1cc(NC(=O)CCCn2nc([N+](=O)[O-])cc2C)cn1,-7.52
4,O=C(COC(=O)c1cccc(Cl)c1)Nc1cc(Cl)ccc1Oc1ccccc1,15.1
5,CN(CCC#N)C(=O)COC(=O)c1ccccc1OCc1ccccc1Cl,1.72
6,Cc1cc(C(=O)Nc2ccc(F)cc2)c2ccccc2n1,-0.679
7,Cc1nn(CC(N)=O)c(=O)c2ccccc12,10.6
8,CC(=O)Nc1cc(C(=O)N2CCC3(CC2)OCCO3)ccc1Sc1ccc(F)cc1,2.37
9,O=C(Nc1ccc2c(c1)OCCO2)C1CCN(C(=O)c2ccc(Br)cc2)CC1,-52.7
10,Cc1ccc(-c2csc3ncnc(N4CCN(c5ccccc5O)CC4)c23)cc1,25.8
11,COc1ccccc1NC(=O)CSc1ccc2nnc(-c3ccc(C)cc3)n2n1,-26.6
12,COc1ccc(-n2c(SCC(=O)Nc3ccccc3)nnc2-c2ccoc2C)cc1,-71.8
13,CCCC(=O)Nc1ccc(-c2cn3cccnc3n2)cc1,3.08
14,O=C(NCc1ccccc1)c1ccco1,2.34
15,Cc1cc(NC(=O)CCN2CCN(Cc3ccccc3)CC2)ccc1Br.Cl,-28
16,CSc1ccc(NC(=O)NCCN2CCc3ccccc3C2)cc1,-43.6
17,Cc1nc2scc(C)n2c(=O)c1S(=O)(=O)N1CCN(c2ccccc2)CC1,-26.3
18,O=C(C1=C[C@@H](C2CCCCC2)C[C@@H](OCCCCO)O1)N1CCN(Cc2ccccc2)CC1,-50.1
19,OCCC1CN(Cc2ccsc2)CCN1C1CCCC1 (stereo not drawn),-9.06
20,Cc1ccc(CN2CCC(NC(=O)c3ccccc3)CC2)cc1,-75
21,O=C(CN1CCC(n2nnc3cc(F)ccc32)CC1)N1CCc2ccccc2C1,-58.1

row,SMILES,"hERG current change (%, negative = inhibition) at 10uM [%]"
1,CN1CCN(c2ccc(NC(=O)c3ccc(C#N)cc3F)cc2Cl)CC1,-53.7
2,COc1cccc(-n2cnc3c(sc4nc(N5CCOCC5)c5c(c43)CCCC5)c2=O)c1,5.92
3,Cc1cccc(C)c1OCC(O)CNC(C)c1ccccc1.Cl (stereo not drawn),-13.7
4,CCOc1cc2sc(N3CCC(C(=O)NCCCN4CCCC4=O)CC3)nc2cc1Br,-60.5
5,CN1C(=O)OC(C)(C)C1=O,-2.78
6,CC1CCN(CCCCOc2ccc(C(=O)c3ccccc3)cc2)CC1.O=C(O)C(=O)O,-77
7,Cc1ccc2occ(/C=N/NC(=O)[C@@H](N)Cc3ccccc3)c(=O)c2c1.Cl,-22.5
8,C/C=C/c1ccc(OCC(=O)O)c(OC)c1,12.4
9,CS(=O)(=O)c1cccc(-c2nnc(NC(=O)CCS(=O)(=O)c3ccccc3)o2)c1,3.82
10,Cc1ccc(C)c(NC(=S)N2CCC(NC(=O)C3CCCCC3)CC2)c1,4.41
11,O=C(Cc1ncc(C(F)(F)F)cc1Cl)N1CCN(c2ccc(F)cc2)CC1,-41.3
12,Fc1ccccc1CSc1ncnc2sc3c(c12)CCCC3,2.75
13,Cc1ccc(S(=O)(=O)NCC(=O)N(CC(=O)NCc2ccco2)Cc2ccccc2)cc1,-10.2
14,O=C(N/N=C/c1cccc(Br)c1)c1ccc(Cn2cc(Br)cn2)o1,-40.9
15,Cc1ccc(NCc2nnc(SCC(=O)Nc3ncc(C)s3)n2CC2CCCO2)c(C)c1 (stereo not drawn),-12.4
16,CN(Cc1ccccc1)C(=O)COC(=O)c1ccc(S(=O)(=O)N(C)C)cc1,-2.9
17,C=C(C)Cn1c(=O)c2c(nc3n2CC(C)CN3Cc2ccccc2)n(C)c1=O (stereo not drawn),-65.6
18,CCOC(=O)C1C(c2ccc(Cl)cc2)NC(=S)NC1(O)C(F)(F)F (stereo not drawn),16.7
19,Cc1ccccc1C(=O)NC(=S)NCC1CCCO1 (stereo not drawn),12
20,O=[N+]([O-])c1ccccc1S(=O)(=O)NCCc1ccncc1,14.9
21,C#CCOc1ccc(/C=C2/C(=O)N(c3cccc(C(=O)O)c3)N=C2C)cc1OC,-2.13
